# Source: paper PMC5540273 (PLoS ONE, 2017)
# What was measured:
# [1] = system: ERBB2
# [2] = system: ERBB4
# [3] = system: EPHB2
# [4] = system: T1, ERK1
# T1 construct: gene MAPK3
# [5] = system: EPHB6
# [6] = system: T2, ERK5
# T2 construct: gene MAPK7
# [7] = system: T3, ERK8
# T3 construct: gene MAPK15
# [8] = system: EPHA7
# [9] = system: ERN1
# [10] = system: EPHA8
# 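Note: kd values determined as follow-up on hits from a single-replicate KINOMEscan panel screen.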
compound,measurement,setting,value
CS(=O)(=O)CCNCc1nc(-c2ccc3ncnc(Nc4ccc(OCc5cccc(F)c5)c(Cl)c4)c3c2)cs1.Cl [GW583340],Kd,[1],0.0059 µM
same,Kd,[2],0.026 µM
Fc1cccc(COc2ccc(Nc3ncnc4sc(-c5ccc[nH]5)cc34)cc2Cl)c1 [GW707818],Kd,[1],0.1 µM
same,Kd,[2],0.56 µM
Nc1n[nH]c2nnc(-c3ccccc3)cc12 [SB-517389],Kd,[3],> 10 µM
Cl.c1ccc(Cn2ncc3cc(Nc4ncnc5ccccc45)ccc32)cc1 [GW273749],Kd,[1],0.011 µM
same,Kd,[2],0.061 µM
Nc1nc(-c2ccc3c(N)n[nH]c3c2)cc(N2CCC[C@@H](C(=O)Nc3ccccc3)C2)n1.O=C(O)C(F)(F)F.O=C(O)C(F)(F)F [GSK2288359],Kd,[4],5.3 µM
O=C(Nc1n[nH]c2nc(-c3ccco3)c(Br)cc12)c1ccc(CN2CCCC2)cc1.O=C(O)[C@H](O)[C@@H](O)C(=O)O [SB-742352],Kd,[5],0.16 µM
Cl.O=S(=O)(c1cccc(F)c1)c1ccc(Nc2ncnc3cc(Br)sc23)cc1Cl [GSK306886],Kd,[1],0.095 µM
OCCOCCn1ccc2ncnc(Nc3ccc(Oc4cccc(Cl)c4)c(Cl)c3)c21,Kd,[1],0.0029 µM
same,Kd,[2],0.077 µM
CCc1nc(-c2cccc(N(C)S(=O)(=O)c3ccccc3)c2)c(-c2ccnc(Nc3ccc(N4CCN(C(C)=O)CC4)nc3)n2)s1 [GSK1645895],Kd,[5],0.024 µM
Cl.c1ccc(Cn2ccc3cc(Nc4ncnc5ccccc45)ccc32)cc1 [GW275568],Kd,[1],0.014 µM
same,Kd,[2],0.14 µM
Clc1cc(Nc2ncnc3cc[nH]c23)ccc1OCc1ccccn1,Kd,[1],0.009 µM
O=C(CCO)NCCn1ccc2ncnc(Nc3ccc(Oc4cccc(C(F)(F)F)c4)c(Cl)c3)c21,Kd,[1],0.00088 µM
same,Kd,[2],0.1 µM
CC(C)(C)OC(=O)NC1CCCN(c2cc(-c3ccc4c(N)n[nH]c4c3)nc(N)n2)C1 (stereo not drawn) [GSK2286096],Kd,[3],> 10 µM
Cc1ccc(C)c(NC(=O)NCCNc2ccnc(Nc3ccc(F)cc3)n2)c1 [GSK1379878],Kd,[6],> 10 µM
c1ccc(-c2ccc3c(-c4ccnc(Nc5ccc6c(c5)OCCO6)n4)cnn3n2)cc1 [GW818941],Kd,[7],0.67 µM
O=C(Nc1ccccc1F)NC1CCN(c2ccnc(Nc3ccc(F)cc3)n2)C1 (stereo not drawn) [GSK1379722],Kd,[4],> 10 µM
O=c1cc(N2CCOCC2)nc2n(Cc3cccc(Cl)c3)ccn12 [GSK2296823],Kd,[2],> 10 µM
Fc1cccc(COc2ccc(Nc3ncnc4nn5ccccc5c34)cc2Cl)c1 [GW689066],Kd,[1],0.024 µM
same,Kd,[2],0.16 µM
Cc1ccc(NC(=O)c2cccc(C#N)c2)cc1-c1ccc(C(=O)Nc2ccncc2)cc1 [GSK1398463],Kd,[6],> 10 µM
CCc1nc(-c2cccc(C)c2)c(-c2ccnc(NC(=O)c3ccccc3)c2)s1,Kd,[5],7.6 µM
Cc1ccc(O)cc1Nc1cc(C(F)(F)F)nc2ccc(-c3ccncc3)cc12 [GW630823],Kd,[8],> 10 µM
Oc1ccc2ncnc(Nc3ccc(OCc4ccccc4)cc3)c2c1 [GI262866],Kd,[1],0.027 µM
O=C(Nc1ccccc1)Nc1ccc(Oc2ccc3nccn3n2)cc1,Kd,[9],> 10 µM
CS(=O)(=O)CCNCc1ccc(-c2ccc3ncnc(Nc4ccc(OCc5ccccc5)c(Cl)c4)c3c2)o1.Cl [GW574783],Kd,[1],0.0028 µM
same,Kd,[2],0.028 µM
Cl.Cn1ccc(-c2cccc(Nc3ccnc4cc(-c5nccs5)ccc34)c2)n1 [GW525701],Kd,[5],0.082 µM
Cl.Fc1ccccc1COc1ccc(Nc2ncnc3ccc(-c4nnc(C(F)(F)F)o4)cc23)cc1Cl [GW424170],Kd,[1],0.11 µM
Cn1ccc2ncnc(Nc3ccc(Oc4cccc(Cl)c4)c(Cl)c3)c21,Kd,[8],> 10 µM
same,Kd,[10],> 10 µM
same,Kd,[1],0.0012 µM
same,Kd,[2],0.074 µM
COc1cc2ncnc(Nc3ccc(OCc4ccccc4Br)c(Cl)c3)c2cc1OC.Cl [GI261590],Kd,[1],0.017 µM
same,Kd,[2],0.027 µM
Fc1cccc(COc2ccc(Nc3ncnc4cc[nH]c34)cc2Cl)c1,Kd,[1],0.0022 µM
same,Kd,[2],0.32 µM
